About 7,900 targets were measured; listed, in parts, are those with a hit and a random draw of the rest. About 0.6% of all pairs of compound and target were hits.
compound: O=C(O)c1ccc2c(c1)nc(Nc1cccc(Cl)c1)c1ccncc12 [silmitasertib]; assay: log2 fold change, soluble protein after heating vs DMSO (PISA); higher = thermal stabilisation; K562 cells, 10 uM, 30 min; active = over 0.2 and 3.5 SD of the protein, either way, in both replicates (recomputed)
Method in brief: (§1)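 K562 cells at 2×10^6 cells/mL were given 10 μM compound for 30 min. Aliquots then went through 3 min of heating across 48°C-58°C, were pooled, and were extracted in PBS with 0.5% NP-40 at 4°C, and the supernatant after 21,000xg for 90 min was quantified by TMTpro 16plex LC-MS/MS with channel sums equalised. Thermal stability relative to control samples, from duplicates, is given as log2 fold change.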

Chain of UniProt O43741 (O43741 whole entry, looked up): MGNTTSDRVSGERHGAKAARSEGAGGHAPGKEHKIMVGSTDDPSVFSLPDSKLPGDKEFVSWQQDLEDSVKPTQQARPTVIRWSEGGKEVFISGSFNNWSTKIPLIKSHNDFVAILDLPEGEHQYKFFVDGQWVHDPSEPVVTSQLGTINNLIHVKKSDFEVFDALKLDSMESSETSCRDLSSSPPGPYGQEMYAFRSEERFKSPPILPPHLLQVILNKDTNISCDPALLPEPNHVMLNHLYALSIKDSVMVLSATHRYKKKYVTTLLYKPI
Chain of UniProt O75400 (O75400 whole entry, looked up): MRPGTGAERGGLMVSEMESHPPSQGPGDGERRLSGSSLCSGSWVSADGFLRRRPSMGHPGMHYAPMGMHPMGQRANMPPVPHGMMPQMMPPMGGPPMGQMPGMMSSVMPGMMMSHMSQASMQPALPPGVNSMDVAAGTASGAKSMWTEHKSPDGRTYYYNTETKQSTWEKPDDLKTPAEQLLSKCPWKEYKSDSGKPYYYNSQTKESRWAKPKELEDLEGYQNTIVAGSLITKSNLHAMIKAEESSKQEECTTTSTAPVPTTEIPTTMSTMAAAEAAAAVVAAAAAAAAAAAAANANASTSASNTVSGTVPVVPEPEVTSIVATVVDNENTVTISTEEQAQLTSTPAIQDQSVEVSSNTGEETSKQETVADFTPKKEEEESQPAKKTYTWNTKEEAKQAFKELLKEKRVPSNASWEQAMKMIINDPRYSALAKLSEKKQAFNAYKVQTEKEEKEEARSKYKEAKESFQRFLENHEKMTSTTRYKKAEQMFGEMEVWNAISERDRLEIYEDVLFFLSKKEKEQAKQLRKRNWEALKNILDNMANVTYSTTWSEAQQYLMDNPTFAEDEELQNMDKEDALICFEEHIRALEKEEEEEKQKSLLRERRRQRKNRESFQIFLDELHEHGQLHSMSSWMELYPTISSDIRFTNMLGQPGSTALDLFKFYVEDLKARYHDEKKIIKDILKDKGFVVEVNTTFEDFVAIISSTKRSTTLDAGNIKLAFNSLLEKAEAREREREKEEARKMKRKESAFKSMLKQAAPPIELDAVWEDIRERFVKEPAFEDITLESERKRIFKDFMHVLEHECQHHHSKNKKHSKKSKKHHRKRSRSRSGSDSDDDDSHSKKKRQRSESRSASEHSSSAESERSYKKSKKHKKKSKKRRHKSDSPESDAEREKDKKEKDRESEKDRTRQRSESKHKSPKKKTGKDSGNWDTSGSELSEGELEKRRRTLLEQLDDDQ
Chain of UniProt Q86W56 (Q86W56 whole entry, looked up): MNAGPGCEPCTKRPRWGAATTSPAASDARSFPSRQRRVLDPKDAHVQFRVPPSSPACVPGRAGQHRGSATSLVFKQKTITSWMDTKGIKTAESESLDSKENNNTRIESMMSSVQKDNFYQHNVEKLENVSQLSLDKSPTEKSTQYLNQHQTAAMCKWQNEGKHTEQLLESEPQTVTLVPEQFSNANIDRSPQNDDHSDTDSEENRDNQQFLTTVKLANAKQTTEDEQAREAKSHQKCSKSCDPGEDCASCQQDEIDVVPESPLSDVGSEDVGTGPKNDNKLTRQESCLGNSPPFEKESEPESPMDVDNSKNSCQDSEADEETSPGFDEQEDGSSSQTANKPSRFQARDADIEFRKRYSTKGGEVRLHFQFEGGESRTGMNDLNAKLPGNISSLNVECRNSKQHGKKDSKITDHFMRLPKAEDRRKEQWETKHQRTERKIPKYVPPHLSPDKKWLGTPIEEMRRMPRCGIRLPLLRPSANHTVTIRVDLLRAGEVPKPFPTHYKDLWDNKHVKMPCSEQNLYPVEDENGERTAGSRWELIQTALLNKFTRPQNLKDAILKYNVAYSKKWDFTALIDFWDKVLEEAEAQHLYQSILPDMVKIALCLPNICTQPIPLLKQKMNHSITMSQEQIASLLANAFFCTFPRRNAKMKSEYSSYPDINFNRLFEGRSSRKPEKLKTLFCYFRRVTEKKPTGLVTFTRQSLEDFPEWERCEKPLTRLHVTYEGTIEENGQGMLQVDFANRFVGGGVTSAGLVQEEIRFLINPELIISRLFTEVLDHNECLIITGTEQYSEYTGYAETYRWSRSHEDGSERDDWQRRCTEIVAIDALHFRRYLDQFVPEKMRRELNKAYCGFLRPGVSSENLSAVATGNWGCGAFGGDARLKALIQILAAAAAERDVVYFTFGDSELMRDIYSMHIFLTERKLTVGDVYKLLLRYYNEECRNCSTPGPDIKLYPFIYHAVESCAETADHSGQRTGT
Chain of UniProt Q8TAP8 (Q8TAP8 whole entry, looked up): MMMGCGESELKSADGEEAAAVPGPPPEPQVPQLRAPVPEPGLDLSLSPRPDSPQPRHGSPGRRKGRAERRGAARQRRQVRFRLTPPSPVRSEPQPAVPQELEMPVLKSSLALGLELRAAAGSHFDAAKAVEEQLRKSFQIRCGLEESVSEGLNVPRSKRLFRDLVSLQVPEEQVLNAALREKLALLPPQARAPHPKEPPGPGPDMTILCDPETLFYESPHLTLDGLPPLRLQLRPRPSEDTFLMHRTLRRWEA
Chain of UniProt Q9BTU6 (Q9BTU6 whole entry, looked up): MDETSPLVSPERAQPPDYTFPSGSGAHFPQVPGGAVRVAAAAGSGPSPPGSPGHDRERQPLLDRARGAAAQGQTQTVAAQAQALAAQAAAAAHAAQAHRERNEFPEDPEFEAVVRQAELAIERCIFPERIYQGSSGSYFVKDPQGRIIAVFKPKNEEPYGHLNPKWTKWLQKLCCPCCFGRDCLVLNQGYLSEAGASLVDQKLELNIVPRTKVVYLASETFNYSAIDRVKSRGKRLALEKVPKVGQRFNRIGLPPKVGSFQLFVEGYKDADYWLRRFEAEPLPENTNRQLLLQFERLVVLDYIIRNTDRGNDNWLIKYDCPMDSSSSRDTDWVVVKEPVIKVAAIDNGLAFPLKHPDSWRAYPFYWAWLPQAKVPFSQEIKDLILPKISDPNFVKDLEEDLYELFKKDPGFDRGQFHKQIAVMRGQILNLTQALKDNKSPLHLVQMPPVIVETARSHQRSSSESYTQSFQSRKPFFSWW
Chain of UniProt Q9H300 (Q9H300 whole entry, looked up): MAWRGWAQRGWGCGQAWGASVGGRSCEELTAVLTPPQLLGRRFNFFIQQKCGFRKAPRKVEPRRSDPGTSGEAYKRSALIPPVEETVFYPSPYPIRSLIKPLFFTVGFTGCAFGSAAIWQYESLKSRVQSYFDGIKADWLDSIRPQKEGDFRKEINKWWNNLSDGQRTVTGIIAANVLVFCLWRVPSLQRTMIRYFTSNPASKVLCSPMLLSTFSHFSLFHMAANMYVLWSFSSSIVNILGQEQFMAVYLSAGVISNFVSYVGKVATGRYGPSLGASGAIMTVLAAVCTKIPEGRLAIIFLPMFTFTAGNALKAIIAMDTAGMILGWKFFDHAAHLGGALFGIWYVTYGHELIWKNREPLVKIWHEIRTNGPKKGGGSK
Chain of UniProt P53350 (P53350 whole entry, looked up): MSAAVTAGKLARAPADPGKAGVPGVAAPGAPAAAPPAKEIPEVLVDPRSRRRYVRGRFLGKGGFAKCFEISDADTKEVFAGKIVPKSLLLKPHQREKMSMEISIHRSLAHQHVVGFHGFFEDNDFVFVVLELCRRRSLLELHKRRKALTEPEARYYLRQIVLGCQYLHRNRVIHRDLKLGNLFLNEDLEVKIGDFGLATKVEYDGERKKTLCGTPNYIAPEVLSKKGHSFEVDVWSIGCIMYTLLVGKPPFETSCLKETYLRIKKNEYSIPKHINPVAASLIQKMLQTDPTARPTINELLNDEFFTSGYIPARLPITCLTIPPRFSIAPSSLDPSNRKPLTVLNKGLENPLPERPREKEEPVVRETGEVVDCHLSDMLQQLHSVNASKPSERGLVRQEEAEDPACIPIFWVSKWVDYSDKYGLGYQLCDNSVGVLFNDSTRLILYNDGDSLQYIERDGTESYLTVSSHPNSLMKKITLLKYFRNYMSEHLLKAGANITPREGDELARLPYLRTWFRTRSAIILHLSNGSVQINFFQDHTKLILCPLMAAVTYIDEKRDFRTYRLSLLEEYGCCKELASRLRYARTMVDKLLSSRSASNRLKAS
Chain of UniProt Q8NCC3 (Q8NCC3 whole entry, looked up): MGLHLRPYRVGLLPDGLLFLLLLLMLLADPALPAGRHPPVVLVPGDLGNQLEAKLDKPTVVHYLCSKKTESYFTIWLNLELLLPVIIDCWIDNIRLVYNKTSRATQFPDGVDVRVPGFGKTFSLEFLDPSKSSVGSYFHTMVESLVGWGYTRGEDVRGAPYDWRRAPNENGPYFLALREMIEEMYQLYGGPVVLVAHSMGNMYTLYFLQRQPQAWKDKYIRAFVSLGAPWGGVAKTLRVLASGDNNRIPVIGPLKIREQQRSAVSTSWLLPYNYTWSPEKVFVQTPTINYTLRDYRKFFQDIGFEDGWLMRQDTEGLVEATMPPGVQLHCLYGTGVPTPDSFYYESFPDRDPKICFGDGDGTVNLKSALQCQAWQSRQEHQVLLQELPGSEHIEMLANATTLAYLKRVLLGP
Chain of UniProt P62195 (P62195 whole entry, looked up): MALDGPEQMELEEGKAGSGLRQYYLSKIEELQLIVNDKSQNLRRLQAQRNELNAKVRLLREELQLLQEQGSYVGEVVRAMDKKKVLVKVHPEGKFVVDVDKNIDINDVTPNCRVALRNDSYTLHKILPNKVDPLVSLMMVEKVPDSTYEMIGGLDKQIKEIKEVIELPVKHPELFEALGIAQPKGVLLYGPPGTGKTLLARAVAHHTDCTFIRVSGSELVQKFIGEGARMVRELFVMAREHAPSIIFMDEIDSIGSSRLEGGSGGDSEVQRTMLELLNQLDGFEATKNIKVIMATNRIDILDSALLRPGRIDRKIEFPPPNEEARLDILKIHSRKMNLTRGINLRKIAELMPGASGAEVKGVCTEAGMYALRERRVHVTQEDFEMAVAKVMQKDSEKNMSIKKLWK
Chain of UniProt Q9Y2Y1 (Q9Y2Y1 whole entry, looked up): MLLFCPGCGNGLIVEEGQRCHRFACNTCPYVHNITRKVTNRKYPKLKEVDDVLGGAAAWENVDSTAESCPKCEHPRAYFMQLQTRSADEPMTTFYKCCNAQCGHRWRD

log2 fold change, inactive:
PDE2A (UniProt O00408) 0.035
PSMC5 (UniProt P62195) -0.005
POMP (UniProt Q9Y244) 0.022
PELO (UniProt Q9BRX2) 0.054
POLR2A (UniProt P24928) 0.086
PHAX (UniProt Q9H814) 0.092
PRPF31 (UniProt Q8WWY3) -0.038
PKM isoform 2 (UniProt P14618) -0.052
PSMD11 (UniProt O00231) -0.028
PURA (UniProt Q00577) 0.248
PPIL4 (UniProt Q8WUA2) -0.005
POLR2K (UniProt P53803) 0.097
PIK3C3 (UniProt Q8NEB9) 0.051
PRIM2 (UniProt P49643) 0.033
PARG (UniProt Q86W56) 0.048
PTP4A1 (UniProt Q93096) -0.001
PPP1R14A (UniProt Q96A00) -0.089
POLR3K (UniProt Q9Y2Y1) 0.013
PARL (UniProt Q9H300) 0.032
QRSL1 (UniProt Q9H0R6) -0.049
PRPF40A (UniProt O75400) -0.038
PLA2G15 (UniProt Q8NCC3) 0.076
PATL1 (UniProt Q86TB9) 0.04
PDCD6IP (UniProt Q8WUM4) 0.094
PRKACA (UniProt P17612) -0.051
PEX13 (UniProt Q92968) 0.025
PPP1R35 (UniProt Q8TAP8) 0.003
PIGT (UniProt Q969N2) 0
PDS5B (UniProt Q9NTI5) 0.027
PRKAR1A (UniProt P10644) 0.166
PGM3 isoform 4 (UniProt O95394) -0.012
PLK1 (UniProt P53350) -0.135
PI4K2A (UniProt Q9BTU6) -0.012
PLSCR1 (UniProt O15162) 0.022
POLD3 (UniProt Q15054) -0.022
PPP1CA (UniProt P62136) 0
PRKAB2 (UniProt O43741) 0.031

compound: O=C1NC(=O)C(c2cnc3ccccn23)=C1c1cn2c3c(cc(F)cc13)CN(C(=O)N1CCCCC1)CC2; assay: as above
Method in brief: as §1

log2 fold change, inactive:
PDE2A (UniProt O00408) -0.052
PSMC5 (UniProt P62195) 0.063
POMP (UniProt Q9Y244) -0.022
PELO (UniProt Q9BRX2) 0.063
POLR2A (UniProt P24928) 0.059
PHAX (UniProt Q9H814) 0.046
PRPF31 (UniProt Q8WWY3) -0.194
PKM isoform 2 (UniProt P14618) 0.043
PSMD11 (UniProt O00231) 0.071
PURA (UniProt Q00577) 0.185
PPIL4 (UniProt Q8WUA2) -0.005
POLR2K (UniProt P53803) 0.002
PIK3C3 (UniProt Q8NEB9) 0.078
PRIM2 (UniProt P49643) -0.096
PARG (UniProt Q86W56) 0.065
PTP4A1 (UniProt Q93096) -0.075
PPP1R14A (UniProt Q96A00) -0.014
POLR3K (UniProt Q9Y2Y1) -0.028
PARL (UniProt Q9H300) -0.082
QRSL1 (UniProt Q9H0R6) -0.084
PRPF40A (UniProt O75400) 0.003
PLA2G15 (UniProt Q8NCC3) -0.074
PATL1 (UniProt Q86TB9) 0.069
PDCD6IP (UniProt Q8WUM4) -0.009
PRKACA (UniProt P17612) 0.05
PEX13 (UniProt Q92968) 0.026
PPP1R35 (UniProt Q8TAP8) 0.002
PIGT (UniProt Q969N2) -0.01
PDS5B (UniProt Q9NTI5) -0.08
PRKAR1A (UniProt P10644) 0.063
PGM3 isoform 4 (UniProt O95394) -0.008
PLK1 (UniProt P53350) 0.032
PI4K2A (UniProt Q9BTU6) -0.05
PLSCR1 (UniProt O15162) -0.081
POLD3 (UniProt Q15054) -0.013
PPP1CA (UniProt P62136) 0.007
PRKAB2 (UniProt O43741) 0.121
